{
  "source": "PubChem BioAssay (NCATS)",
  "note": "Results filed as inconclusive are left out. The source made the active and inactive calls. Calls come from the whole dose curve; as a rule, active = well fitted cell-killing curve with a large enough effect; inconclusive = small, poorly fitted or top-dose-only effect, or effect the other way; inactive = no such curve, though single readings can be large or run the other way.",
  "data": [
    {"test": "Viability qHTS for spleen associated tyrosine kinase inhibitor (SYKi) drug resistant MV4-11 cells (AID 1963824); note: nearly all actives have a fitted effect of over 35% in size; note: potency is the fitted concentration of half-maximal effect", "settings": "SYKi-resistant MV4-11 viability, CellTiter-Glo, 72 h; series mostly up to 45 µM", "method_in_brief": "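SYK-inhibitor-resistant MV4-11 AML cells were seeded at 500 per well onto compound and cultured 72 hours (37 °C, 5% CO2). CellTiter-Glo was then added, and after 10 min at room temperature, luminescence gave viability.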", "values": [
      {"molecule": "COC(=O)C1=CO[C@@H](O[C@@H]2O[C@H](CO)[C@@H](O)[C@H](O)[C@H]2O)[C@@H]2C(C)CC(=O)[C@]12O", "note": "(stereo not given in full)", "Potency": "inactive"},
      {"molecule": "C=C(C)C(=O)OC1CC2(C)OC(=CC2=O)C(=C)CC2OC(=O)C(=C)C12", "note": "(stereo not given)", "Potency": "0.36 µM (active)"},
      {"molecule": "CC1(C)CCC[C@@]2(C)[C@H]1[C@H](O)C=C(CO)[C@]2(O)CO", "Potency": "inactive"},
      {"molecule": "O=C(Nc1cccc(C(F)(F)F)c1)c1ccccc1NCc1ccncc1", "Potency": "9.2 µM (active)"},
      {"molecule": "CCOC(=O)CCNc1cc(N2CCc3ccccc3CC2)nc(-c2cccnc2)n1", "Potency": "14.6 µM (active)"},
      {"molecule": "CO/N=C(/C(=O)N[C@@H]1C(=O)N2C(C(=O)O)=C(CSC(=O)c3ccco3)CS[C@H]12)c1csc(N)n1", "Potency": "inactive"},
      {"molecule": "CC(=O)c1ccc2c(c1)C(O)C(C(C)(C)O)O2", "note": "(stereo not given)", "Potency": "inactive"},
      {"molecule": "CCOc1c2c(c(OCC)c3ccccc13)C(=O)N(c1ccc(CC(=O)NS(=O)(=O)c3ccccc3)cc1)C2", "Potency": "inactive"},
      {"molecule": "COc1ccnc2[nH]cc(C(=O)C(=O)N3CCN(C(=O)c4ccccc4)CC3C)c12", "note": "(stereo not given)", "Potency": "inactive"},
      {"molecule": "CC1(C)CC[C@]2(C(=O)O)CC[C@]3(C)C(=CCC4[C@@]5(C)C[C@@H](O)[C@H](O)[C@@](C)(CO)C5CC[C@]43C)C2C1", "note": "(stereo not given in full)", "Potency": "7.96 µM (active)"},
      {"molecule": "CC1=CC(=O)CC(C)(CO)C1(O)/C=C/C(C)O[C@@H]1O[C@H](CO)[C@@H](O)[C@H](O)[C@H]1O", "note": "(stereo not given in full)", "Potency": "inactive"},
      {"molecule": "O=C(C1=CCN2c3c(cccc31)OC[C@H]2CN1CCOCC1)c1cccc2ccccc12", "Potency": "18.4 µM (active)"},
      {"molecule": "Cc1occc(=O)c1O[C@@H]1O[C@H](CO)[C@@H](O)[C@H](O)[C@H]1O", "Potency": "inactive"},
      {"molecule": "CC(OC1OCCN(Cc2n[nH]c(=O)[nH]2)C1c1ccc(F)cc1)c1cc(C(F)(F)F)cc(C(F)(F)F)c1", "note": "(stereo not given)", "Potency": "5.8 µM (active)"},
      {"molecule": "C[C@@H]1C[C@H](O)/C=C/[C@H](O)[C@@H](O)CC(=O)O1", "Potency": "inactive"},
      {"molecule": "C[C@@]1(O)[C@H](O)[C@@H](CO)O[C@H]1n1cnc2c(=O)[nH]c(N)nc21", "Potency": "inactive"},
      {"molecule": "Oc1cccc(Nc2ccnc3[nH]c4ccccc4c23)c1", "Potency": "2.31 µM (active)"},
      {"molecule": "CC(=O)OC[C@@]12C(=O)C[C@@H](C)[C@]3(C[C@@H](c4ccoc4)O[C@H]3OC(C)=O)[C@H]1CCC[C@]21CO1", "Potency": "inactive"},
      {"molecule": "O=C(OC[C@H]1O[C@@H](Oc2ccccc2CO)[C@H](O)[C@@H](O)[C@@H]1O)c1ccccc1", "Potency": "inactive"},
      {"molecule": "C=CC(C)(C)C12C=C(OC)C(=O)N3C(C(C)C)C(=O)NC31N(OC)c1ccccc12", "note": "(stereo not given)", "Potency": "7.09 µM (active)"},
      {"molecule": "CN(C)Cc1ccc(-c2cnn3c(-c4cccc(NC(=O)c5cccc(C(F)(F)F)c5)c4)ccnc23)cc1", "Potency": "3.66 µM (active)"},
      {"molecule": "C=CC(=O)N1CCC(C2CCNc3c(C(N)=O)c(-c4ccc(Oc5ccccc5)cc4)nn32)CC1", "note": "(stereo not given)", "Potency": "11.8 µM (active)"},
      {"molecule": "O=C(C[C@@H]1C(C(=O)O)=CO[C@@H](O[C@@H]2O[C@H](CO)[C@@H](O)[C@H](O)[C@H]2O)/C1=C\\CO)OCCc1ccc(O)cc1", "Potency": "inactive"},
      {"molecule": "COc1ccc(OC(=O)N(CC(=O)O)Cc2ccc(OCCc3nc(-c4ccccc4)oc3C)cc2)cc1", "Potency": "inactive"},
      {"molecule": "CCc1c(C)nc2c(-c3cnn(-c4cc(CO)ccn4)c3)c[nH]n2c1=O", "Potency": "inactive"},
      {"molecule": "COC1CC(O[C@H]2CC[C@@]3(C)C(CCC4C3[C@H](OC(C)=O)[C@@H](OC(=O)/C=C/c3ccccc3)[C@]3(C)C(C(C)=O)CC[C@]43O)C2)OC(C)C1OC1CC(OC)C(OC2CC(OC)C(OC3OC(C)C(OC4OC(CO)C(O)C(O)C4O)C(OC)C3O)C(C)O2)C(C)O1", "note": "(stereo not given in full)", "viability, % of control": "45.7% [at 9.25 µM] (inactive)"},
      {"molecule": "CN(CC1COCCO1)S(=O)(=O)Nc1ccc2ccc3ncc(-c4cnn(C)c4)cc3c(=O)c2c1", "note": "(stereo not given)", "Potency": "0.651 µM (active)"},
      {"molecule": "C=C1C(=O)O[C@@H]2C[C@H](C)[C@@H]3CC(=O)[C@H](O)[C@@]3(C)C[C@H]12", "Potency": "11.6 µM (active)"},
      {"molecule": "CC(=O)O[C@H]1[C@H](O[C@H]2CC[C@]34C[C@]35CC[C@]3(C)[C@@H]([C@@]6(C)CC[C@@H](C(C)(C)O)O6)[C@@H](O)C[C@@]3(C)[C@@H]5C[C@H](O[C@@H]3O[C@H](CO)[C@@H](O)[C@H](O)[C@H]3O)[C@H]4C2(C)C)OC[C@@H](OC(C)=O)[C@@H]1O", "Potency": "inactive"},
      {"molecule": "Cc1cn([C@H]2C[C@H](O)[C@@H](CO)O2)c(=O)nc1N", "Potency": "inactive"},
      {"molecule": "CCCC(Nc1nc(-c2ccc(NC(=O)NCC)c(OC)c2)ncc1C)c1cccnc1", "note": "(stereo not given)", "Potency": "0.13 µM (active)"},
      {"molecule": "[O-][n+]1cccc(-c2nc3c(Cl)cccc3cc2[C@@H](Nc2ncnc3cccnc23)C(F)(F)F)c1", "Potency": "13.2 µM (active)"},
      {"molecule": "COc1ccc(C(=O)N(CCC(C)C)Cc2nc(C)c(C)n2Cc2ccccc2C)c(OC)c1", "Potency": "20.6 µM (active)"},
      {"molecule": "C=C1C(=O)OC2C3=C(C)C(=O)CC3C(C)CC(O)C12", "note": "(stereo not given)", "Potency": "6.51 µM (active)"},
      {"molecule": "CCCc1c(C(C)C)nc(C(C)C)c([C@@H](C)O)c1-c1ccc(F)cc1O", "Potency": "8.2 µM (active)"},
      {"molecule": "OCC1OC(Oc2cc(O)cc(/C=C/c3ccc(O)cc3)c2)C(O)C(O)C1O", "note": "(stereo not given)", "Potency": "inactive"},
      {"molecule": "CC1(C)CC[C@]23CO[C@@]4(CCC5[C@@]6(C)CC[C@H](O[C@@H]7OC[C@H](O[C@@H]8O[C@H](CO)[C@@H](O)[C@H](O)[C@H]8O)[C@H](O)[C@H]7O[C@@H]7O[C@H](CO)[C@@H](O[C@@H]8O[C@H](CO)[C@@H](O)[C@H](O)[C@H]8O)[C@H](O)[C@H]7O)[C@@](C)(CO)C6CC[C@@]5(C)[C@]4(C)C[C@H]2OC2OCC(O)C(O)C2O)C3C1", "note": "(stereo not given in full)", "Potency": "3.09 µM (active)"},
      {"molecule": "Nc1ccc(-c2cccc3c(=O)cc(N4CCOCC4)oc23)cc1", "Potency": "7.31 µM (active)"},
      {"molecule": "CC(C)C1(O[C@@H]2O[C@H](CO)[C@@H](O)[C@H](O)[C@H]2O)CC=C(CO)CC1", "note": "(stereo not given in full)", "Potency": "inactive"},
      {"molecule": "O=C1C=CC2OC(c3ccccc3)C(O)C2O1", "note": "(stereo not given)", "Potency": "4.11 µM (active)"}
    ]}
  ]
}
